Of roughly 7,900 targets only a part is listed; those with a hit were picked by preference. About 0.6% of all pairs of compound and target were hits.
Experiments:
Assay in all cases: log2 fold change, soluble protein after heating vs DMSO (PISA); higher = thermal stabilisation; K562 cells, 10 uM, 30 min; active = over 0.2 and 3.5 SD of the protein, either way, in both replicates (recomputed)
[1] = compound: NC(=O)Nc1cc(-c2cccc(F)c2)sc1C(=O)N[C@H]1CCCNC1
In short: (§1)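 K562 cells at 2×10^6 cells/mL were exposed to 10 μM compound for 30 min, then aliquots were heated for 3 min across 48°C-58°C, pooled, and extracted in PBS containing 0.5% NP-40 at 4°C. The supernatant after 21,000xg for 90 min was taken as soluble protein and measured by TMTpro 16plex LC-MS/MS with channel sums equalised. Thermal stability is reported relative to control samples, with values from duplicates. Fold changes are given on a log2 scale.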

[2] = compound: NC(=O)c1cnc(N[C@@H]2CCCC[C@@H]2N)nc1Nc1cccc(-n2nccn2)c1
In short: as §1

[3] = compound: NCC(=O)Nc1ccc(-n2nc(C(F)(F)F)cc2-c2ccc3c(ccc4ccccc43)c2)cc1
In short: as §1

entinostat = compound: Nc1ccccc1NC(=O)c1ccc(CNC(=O)OCc2cccnc2)cc1 [entinostat]
In short: as §1

[4] = compound: O=C1NC(=O)C(c2cnc3ccccn23)=C1c1cn2c3c(cc(F)cc13)CN(C(=O)N1CCCCC1)CC2
In short: as §1

[5] = compound: NC1(c2ccc(-c3nc4ccn5c(=O)[nH]nc5c4cc3-c3ccccc3)cc2)CCC1
In short: as §1

vorinostat = compound: O=C(CCCCCCC(=O)Nc1ccccc1)NO [vorinostat]
In short: as §1

citarinostat = compound: O=C(CCCCCCNC(=O)c1cnc(N(c2ccccc2)c2ccccc2Cl)nc1)NO [citarinostat]
In short: as §1

silmitasertib = compound: O=C(O)c1ccc2c(c1)nc(Nc1cccc(Cl)c1)c1ccncc12 [silmitasertib]
In short: as §1

[6] = compound: c1cc(OCCN2CCCCC2)cc(-c2n[nH]c3ccc(-c4nnc[nH]4)cc23)c1
In short: as §1

Measured: log2 fold change

MED7 (UniProt O43513)
UniProt O43513, sequence (O43513 whole entry, looked up): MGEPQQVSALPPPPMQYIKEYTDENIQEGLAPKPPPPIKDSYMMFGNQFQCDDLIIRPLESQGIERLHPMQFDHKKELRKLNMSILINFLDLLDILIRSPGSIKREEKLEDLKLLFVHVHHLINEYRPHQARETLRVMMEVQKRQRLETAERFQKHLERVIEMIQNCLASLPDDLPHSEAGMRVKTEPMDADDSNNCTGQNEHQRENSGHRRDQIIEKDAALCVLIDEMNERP
inactive: [1] 0.034 | [2] 0.122 | [3] -0.041 | entinostat -0.16 | [4] -0.085

KPNB1 (UniProt Q14974)
UniProt Q14974, sequence (Q14974 whole entry, looked up): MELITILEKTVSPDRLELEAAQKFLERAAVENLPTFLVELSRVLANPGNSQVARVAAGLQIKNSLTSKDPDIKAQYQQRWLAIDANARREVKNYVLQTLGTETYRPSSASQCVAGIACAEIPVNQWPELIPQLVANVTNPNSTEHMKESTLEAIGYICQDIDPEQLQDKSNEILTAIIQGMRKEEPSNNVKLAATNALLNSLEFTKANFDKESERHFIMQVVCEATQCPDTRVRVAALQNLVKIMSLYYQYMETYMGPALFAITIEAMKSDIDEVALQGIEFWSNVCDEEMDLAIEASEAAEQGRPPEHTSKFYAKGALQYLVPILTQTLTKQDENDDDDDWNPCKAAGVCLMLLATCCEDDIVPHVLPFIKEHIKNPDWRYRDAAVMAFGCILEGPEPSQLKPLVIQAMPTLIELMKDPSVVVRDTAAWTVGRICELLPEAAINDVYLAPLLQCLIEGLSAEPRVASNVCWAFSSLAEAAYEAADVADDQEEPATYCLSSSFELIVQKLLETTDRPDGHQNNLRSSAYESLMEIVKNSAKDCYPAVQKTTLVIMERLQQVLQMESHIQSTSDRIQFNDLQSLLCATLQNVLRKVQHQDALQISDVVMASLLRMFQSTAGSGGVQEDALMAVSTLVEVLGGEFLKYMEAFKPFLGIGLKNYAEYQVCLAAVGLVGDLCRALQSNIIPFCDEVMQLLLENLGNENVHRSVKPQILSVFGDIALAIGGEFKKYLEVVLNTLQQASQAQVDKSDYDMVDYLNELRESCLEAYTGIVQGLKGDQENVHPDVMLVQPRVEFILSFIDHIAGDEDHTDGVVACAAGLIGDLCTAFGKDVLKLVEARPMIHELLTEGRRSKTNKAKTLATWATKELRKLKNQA
inactive: [1] 0.025 | [2] -0.087 | [5] -0.073 | [3] -0.037 | entinostat 0.055 | vorinostat 0.038 | citarinostat 0.097 | silmitasertib 0.099 | [4] 0.068 | [6] -0.059

IL27RA (UniProt Q6UWB1)
inactive: [1] -0.077 | [2] -0.091 | [5] -0.116 | [3] -0.123 | entinostat 0.016 | citarinostat 0.082 | silmitasertib 0.009 | [4] 0.154 | [6] -0.172

IP6K1 (UniProt Q92551)
active: [6] 0.858
inactive: [1] -0.039 | [2] -0.253 | [5] -0.457 | entinostat 0.089 | vorinostat 0.138 | citarinostat -0.02 | silmitasertib -0.059 | [4] -0.048

MASTL (UniProt Q96GX5)
inactive: [1] 0.123 | [2] -0.018 | [5] 0.144 | [3] -0.004 | entinostat 0.053 | citarinostat -0.018 | silmitasertib 0.123 | [4] 0.039 | [6] 0.002

MAGED1 isoform 2 (UniProt Q9Y5V3)
inactive: [1] 0.098 | [2] -0.029 | [3] -0.258 | entinostat 0 | [4] 0.262

IMMP1L (UniProt Q96LU5)
inactive: [1] -0.062 | [2] -0.055 | [5] -0.103 | [3] -0.037 | entinostat 0.005 | citarinostat 0.044 | silmitasertib -0.132 | [4] -0.088 | [6] 0.017

MAP4 (UniProt P27816)
UniProt P27816, sequence (P27816 whole entry, looked up): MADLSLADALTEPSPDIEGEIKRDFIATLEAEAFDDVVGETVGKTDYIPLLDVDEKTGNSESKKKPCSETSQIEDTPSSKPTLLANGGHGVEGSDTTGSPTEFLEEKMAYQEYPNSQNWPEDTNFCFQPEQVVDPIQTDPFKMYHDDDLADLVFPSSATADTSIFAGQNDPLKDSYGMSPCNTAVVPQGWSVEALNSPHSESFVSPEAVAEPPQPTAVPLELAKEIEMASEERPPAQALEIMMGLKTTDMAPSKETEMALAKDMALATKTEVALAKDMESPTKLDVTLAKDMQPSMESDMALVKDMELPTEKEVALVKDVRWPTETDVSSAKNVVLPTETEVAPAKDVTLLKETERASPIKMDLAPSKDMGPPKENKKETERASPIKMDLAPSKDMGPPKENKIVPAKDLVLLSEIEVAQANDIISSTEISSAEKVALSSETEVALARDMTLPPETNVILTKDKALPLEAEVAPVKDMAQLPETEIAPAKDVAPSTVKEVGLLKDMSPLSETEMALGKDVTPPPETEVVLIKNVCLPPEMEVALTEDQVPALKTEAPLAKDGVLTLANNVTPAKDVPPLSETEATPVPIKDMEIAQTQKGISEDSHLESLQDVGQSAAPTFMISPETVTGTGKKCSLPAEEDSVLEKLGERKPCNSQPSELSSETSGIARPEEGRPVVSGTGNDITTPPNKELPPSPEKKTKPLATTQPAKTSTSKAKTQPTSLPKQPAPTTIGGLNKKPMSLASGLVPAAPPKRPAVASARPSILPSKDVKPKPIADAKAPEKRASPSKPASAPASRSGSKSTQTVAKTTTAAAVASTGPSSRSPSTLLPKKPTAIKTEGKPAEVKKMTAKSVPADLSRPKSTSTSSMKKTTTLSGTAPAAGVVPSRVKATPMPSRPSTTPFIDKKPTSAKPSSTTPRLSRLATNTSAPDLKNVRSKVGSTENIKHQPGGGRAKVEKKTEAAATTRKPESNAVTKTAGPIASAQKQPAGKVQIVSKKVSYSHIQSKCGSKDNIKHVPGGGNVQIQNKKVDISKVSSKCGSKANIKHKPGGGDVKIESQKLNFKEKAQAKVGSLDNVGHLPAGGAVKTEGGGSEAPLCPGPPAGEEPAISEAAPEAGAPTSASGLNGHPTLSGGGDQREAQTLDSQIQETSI
inactive: [1] 0.039 | [2] 0.002 | [5] 0.04 | [3] 0.025 | entinostat -0.015 | vorinostat -0.013 | citarinostat -0.007 | silmitasertib -0.018 | [4] 0.003 | [6] -0.014

MED25 isoform 3 (UniProt Q71SY5)
UniProt Q71SY5, sequence (Q71SY5 whole entry, looked up): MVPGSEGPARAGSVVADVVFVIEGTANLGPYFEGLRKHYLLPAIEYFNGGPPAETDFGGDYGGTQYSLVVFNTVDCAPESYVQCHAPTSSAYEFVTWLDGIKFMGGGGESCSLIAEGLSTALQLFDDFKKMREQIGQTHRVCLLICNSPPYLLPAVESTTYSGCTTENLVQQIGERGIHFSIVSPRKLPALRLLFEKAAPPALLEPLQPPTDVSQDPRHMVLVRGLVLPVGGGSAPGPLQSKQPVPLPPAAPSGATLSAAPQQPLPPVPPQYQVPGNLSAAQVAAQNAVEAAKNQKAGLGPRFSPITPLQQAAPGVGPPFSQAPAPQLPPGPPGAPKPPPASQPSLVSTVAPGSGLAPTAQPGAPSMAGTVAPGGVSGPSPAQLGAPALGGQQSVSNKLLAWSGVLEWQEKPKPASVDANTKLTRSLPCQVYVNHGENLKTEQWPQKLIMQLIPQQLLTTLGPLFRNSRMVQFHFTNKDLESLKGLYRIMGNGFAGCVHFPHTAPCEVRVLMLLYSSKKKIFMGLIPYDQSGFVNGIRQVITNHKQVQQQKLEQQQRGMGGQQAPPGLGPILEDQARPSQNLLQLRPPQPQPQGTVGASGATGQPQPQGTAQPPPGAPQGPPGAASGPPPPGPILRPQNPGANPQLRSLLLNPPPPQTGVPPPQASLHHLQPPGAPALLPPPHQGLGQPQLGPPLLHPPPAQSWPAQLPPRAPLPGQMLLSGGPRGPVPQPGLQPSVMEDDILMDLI
active: [5] -0.591
inactive: [1] -0.016 | [2] -0.021 | [3] 0.064 | entinostat 0.065 | vorinostat -0.349 | citarinostat 0.052 | silmitasertib 0.174 | [6] -0.148

ILRUN (UniProt Q9H6K1)
UniProt Q9H6K1, sequence (Q9H6K1 whole entry, looked up): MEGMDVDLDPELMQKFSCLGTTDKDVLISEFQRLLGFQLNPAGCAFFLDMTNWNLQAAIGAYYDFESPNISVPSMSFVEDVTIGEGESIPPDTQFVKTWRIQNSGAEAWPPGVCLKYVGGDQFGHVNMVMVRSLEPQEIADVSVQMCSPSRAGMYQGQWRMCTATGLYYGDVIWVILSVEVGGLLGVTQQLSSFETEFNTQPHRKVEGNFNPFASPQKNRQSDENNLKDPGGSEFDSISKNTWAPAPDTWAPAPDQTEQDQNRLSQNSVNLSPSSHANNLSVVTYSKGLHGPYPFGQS
inactive: [1] -0.213 | [2] -0.09 | [5] -0.128 | [3] -0.025 | entinostat 0.024 | citarinostat 0.027 | silmitasertib 0.014 | [4] -0.059 | [6] -0.01

LMBR1 isoform 3 (UniProt Q8WVP7)
UniProt Q8WVP7, sequence (Q8WVP7 whole entry, looked up): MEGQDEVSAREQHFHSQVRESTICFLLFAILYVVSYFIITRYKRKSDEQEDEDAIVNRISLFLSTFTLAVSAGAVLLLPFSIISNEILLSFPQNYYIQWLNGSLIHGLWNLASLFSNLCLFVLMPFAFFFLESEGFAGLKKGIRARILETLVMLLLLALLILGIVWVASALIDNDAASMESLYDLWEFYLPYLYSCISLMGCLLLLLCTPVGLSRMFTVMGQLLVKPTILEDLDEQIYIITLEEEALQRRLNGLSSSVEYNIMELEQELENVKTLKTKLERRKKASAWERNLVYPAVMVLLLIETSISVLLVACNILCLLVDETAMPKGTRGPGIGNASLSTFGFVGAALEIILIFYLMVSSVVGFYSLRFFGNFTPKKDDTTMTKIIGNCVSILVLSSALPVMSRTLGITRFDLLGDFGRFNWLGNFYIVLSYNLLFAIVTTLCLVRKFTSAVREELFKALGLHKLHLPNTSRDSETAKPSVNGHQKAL
inactive: [1] 0.047 | [2] -0.11 | [5] -0.104 | [3] -0.048 | entinostat 0.071 | vorinostat -0.016 | silmitasertib 0.014 | [4] -0.141

MELK (UniProt Q14680)
inactive: [1] -0.384 | [2] -0.128 | entinostat -0.052 | vorinostat 0.062 | citarinostat -0.001 | [4] -0.016 | [6] -0.366

MAP4 isoform 5 (UniProt P27816)
inactive: [1] 0.135 | [2] 0.087 | [5] 0.109 | entinostat 0.075 | citarinostat -0.121 | silmitasertib 0.012 | [6] 0.074
active: [4] 0.423

ITM2B (UniProt Q9Y287)
UniProt Q9Y287, sequence (Q9Y287 whole entry, looked up): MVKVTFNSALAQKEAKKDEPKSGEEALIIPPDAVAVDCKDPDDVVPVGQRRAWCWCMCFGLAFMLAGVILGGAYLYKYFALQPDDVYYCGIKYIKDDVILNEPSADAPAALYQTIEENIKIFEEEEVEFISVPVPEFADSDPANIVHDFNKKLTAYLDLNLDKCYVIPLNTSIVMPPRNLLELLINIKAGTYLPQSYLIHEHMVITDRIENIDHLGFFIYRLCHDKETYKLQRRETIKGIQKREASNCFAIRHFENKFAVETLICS
inactive: [1] -0.036 | [2] 0.091 | [5] -0.144 | [3] 0.021 | entinostat -0.083 | citarinostat -0.006 | [4] 0.109 | [6] -0.178
active: silmitasertib 0.38

MED22 (UniProt Q15528)
UniProt Q15528, sequence (Q15528 whole entry, looked up): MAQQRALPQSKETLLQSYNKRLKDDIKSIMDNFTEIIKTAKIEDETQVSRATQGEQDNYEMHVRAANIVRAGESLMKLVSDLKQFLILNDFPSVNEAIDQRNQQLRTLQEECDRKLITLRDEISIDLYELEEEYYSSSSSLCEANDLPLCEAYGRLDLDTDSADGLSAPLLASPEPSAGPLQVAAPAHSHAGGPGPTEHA
inactive: [1] 0.042 | [2] 0.029 | [5] 0.064 | [3] 0.023 | entinostat 0.049 | citarinostat -0.243 | silmitasertib -0.01 | [4] -0.074
active: [6] 0.322

MFN1 (UniProt Q8IWA4)
UniProt Q8IWA4, sequence (Q8IWA4 whole entry, looked up): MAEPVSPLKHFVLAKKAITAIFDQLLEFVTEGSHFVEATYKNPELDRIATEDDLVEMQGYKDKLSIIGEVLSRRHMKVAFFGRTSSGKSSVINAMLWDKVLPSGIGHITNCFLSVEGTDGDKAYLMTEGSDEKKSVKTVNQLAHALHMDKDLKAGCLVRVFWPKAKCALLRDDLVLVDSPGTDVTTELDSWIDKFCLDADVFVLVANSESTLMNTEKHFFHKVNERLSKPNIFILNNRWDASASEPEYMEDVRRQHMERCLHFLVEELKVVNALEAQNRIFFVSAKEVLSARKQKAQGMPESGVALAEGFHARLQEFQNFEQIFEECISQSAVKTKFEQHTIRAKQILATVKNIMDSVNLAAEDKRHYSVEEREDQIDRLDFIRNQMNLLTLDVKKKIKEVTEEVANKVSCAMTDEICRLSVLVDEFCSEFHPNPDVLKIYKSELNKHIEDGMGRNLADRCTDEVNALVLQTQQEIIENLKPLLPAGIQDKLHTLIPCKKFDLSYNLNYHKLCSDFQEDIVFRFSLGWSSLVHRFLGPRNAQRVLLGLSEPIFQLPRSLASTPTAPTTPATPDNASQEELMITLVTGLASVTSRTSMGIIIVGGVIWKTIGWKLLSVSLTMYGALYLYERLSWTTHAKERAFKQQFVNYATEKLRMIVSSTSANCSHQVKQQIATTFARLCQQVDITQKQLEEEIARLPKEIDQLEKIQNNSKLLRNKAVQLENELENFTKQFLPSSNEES
inactive: [1] -0.072 | [2] -0.171 | [5] -0.01 | [3] -0.224 | entinostat 0.034 | vorinostat 0.021 | citarinostat 0.034 | silmitasertib 0.102 | [4] -0.009 | [6] 0.02
